This is an account of results in a collection of fitness landscapes (doi:10.1126/science.1257360).

Whole data set: some 140,000 sequences, median “enrichment ratio after two sorts for PhoP signalling” near 0, cut for the highest 2% near 11. The sample holds the highest values, similar sequences and a random draw of the others, so the mix is not that of the screen.

B1: PhoQ; a variant is named by its letters at X, in order, P23837 (parent)
chain: MKKLLRLFFPLSLRVRFLLATAAVVLVLSLAYGMVALIGYSVSFDKTTFRLLRGESNLFYTLAKWENNKLHVELPENIDKQSPTMTLIYDENGQLLWAQRDVPWLMKMIQPDWLKSNGFHEIEADVNDTSLLLSGDHSIQQQLQEVREDDDDAEMTHSVAVNVYPATSRMPKLTIVVVDTIPVELKSSYMVWSWFIYVLSANLLLVIPLLWVAAWWSLRPIEALAKEVRELEEHNRELLNPATTRELTSLVRNLNRLLKSERERYDKYRTTLTDLTHSLKTPLXXLQXXLRSLRSEKMSVSDAEPVMLEQISRISQQIGYYLHRASMRGGTLLSRELHPVAPLLDNLTSALNKVYQRKGVNISLDISPEISFVGEQNDFVEVMGNVLDNACKYCLEFVEISARQTDEHLYIVVEDDGPGIPLSKREVIFDRGQRVDTLRPGQGVGLAVAREITEQYEGKIVAGESMLGGARMEVIFGRQHSAPKDE

The variants in the test derive from B1. Put plainly: enrichment ratio after two sorts for PhoP signalling (ratio (wild type AVST 3.29)); higher = more functional. To be noted: with PhoP (E. coli).
With NQKY, the enrichment ratio was at most 0.25. As to VYPF, the enrichment ratio worked out at 1.11. With GMYR the figure was at most 0.25; with RCYS, at most 0.25; with YPFH, at most 0.25. As to ANCM, the enrichment ratio was 6.06.

Consider YWCQ, for which the enrichment ratio was at most 0.25. With AGCQ the figure was 23; with AGQP, at most 0.25. With AWCM the figure was at most 0.25; with AGCM, 13.6. Regarding GNWY, the enrichment ratio was at most 0.25. The result for SFTF reads at most 0.25; that for HKIE, at most 0.25. With QMVR the figure was at most 0.25; with FCVL, 0.336; with TRVL, 11.6.

For the variant KRVL, the enrichment ratio is at most 0.25. As for FSVL, the enrichment ratio was 11.7. Turning to SLVL, the enrichment ratio was determined as 1.22. Take KSVL: the enrichment ratio was at most 0.25. The result for SSVA reads 10.9; that for SSVL, 13.8; that for VRVL, at most 0.25. For the variant SHQM, the enrichment ratio was found to be 0.951. The result for ITPF reads at most 0.25. In the case of PVFC, the enrichment ratio is at most 0.25. With QDST, the enrichment ratio is at most 0.25. The result for QTQP reads at most 0.25; that for ISEK, at most 0.25.

For the variant KQRD, the enrichment ratio is at most 0.25. Take AYKP: the enrichment ratio is at most 0.25. With IQCG, the enrichment ratio was at most 0.25. For SNCG, the enrichment ratio is 13.5.

For the variant SQCG, the enrichment ratio is 24.3. With SPCG the figure was 1.67; with LQCG, at most 0.25; with EQCG, at most 0.25. Consider ERSH, for which the enrichment ratio was at most 0.25. Regarding EHYT, the enrichment ratio is at most 0.25. The result for MMGY reads at most 0.25; that for MTGY, 14.4. With MTGR the figure was at most 0.25; with MFGY, at most 0.25. Take THGY: the enrichment ratio was found to be 13.8. The result for STGY reads 8.87; that for ADGY, at most 0.25. With LTGY the figure was at most 0.25; with NHGY, at most 0.25; with TGGY, 7.07. With MEGY the figure was 11.2; with TDGY, 11.5; with GYHY, at most 0.25.

Consider MGHH, for which the enrichment ratio is at most 0.25. With LMID the figure was at most 0.25; with KSGY, at most 0.25; with GTGY, at most 0.25. With TTGY, the enrichment ratio was 20.5. YTGY: the enrichment ratio is at most 0.25. The result for FSGY reads at most 0.25; that for TSGY, 14.8; that for EHTS, at most 0.25. The result for KLNV reads at most 0.25; that for PLEP, at most 0.25; that for KFAF, at most 0.25. For KLER, the enrichment ratio turned out to be 0.976. Consider LRTC, for which the enrichment ratio was at most 0.25. As to GPSH, the enrichment ratio was at most 0.25. The result for REFT reads at most 0.25; that for WYPR, at most 0.25; that for FIPD, at most 0.25. As for LFLL, the enrichment ratio was at most 0.25. In the case of HFLL, the enrichment ratio is at most 0.25. As for MKLL, the enrichment ratio was determined as 11.4.

For the variant AALL, the enrichment ratio turned out to be 14.9. AILL: the enrichment ratio came to 4.86. The result for HYLL reads at most 0.25; that for IALL, 8.58.

Take AYLL: the enrichment ratio is at most 0.25. In the case of MYLL, the enrichment ratio is at most 0.25. With AKLL the figure was 14.3; with HALL, 12.4. As for ERET, the enrichment ratio is at most 0.25.

As to DVMR, the enrichment ratio was at most 0.25.

Consider IMCE, for which the enrichment ratio was at most 0.25. Regarding DQPA, the enrichment ratio was at most 0.25. With YWCG, the enrichment ratio was at most 0.25. In the case of VLVV, the enrichment ratio is at most 0.25. Consider DQYW, for which the enrichment ratio is at most 0.25. With CFLG the figure was at most 0.25; with KMML, at most 0.25.

Turning to AMLL, the enrichment ratio was determined as 14.2. NMLL: the enrichment ratio was at most 0.25. For KMLL, the enrichment ratio is at most 0.25. Consider HKLL, for which the enrichment ratio was found to be 1.86. With KKLL the figure was at most 0.25. With TKLL the figure was 16.2.

In the case of VNCN, the enrichment ratio is at most 0.25.

Regarding GPQD, the enrichment ratio was at most 0.25. With AVPC the figure was at most 0.25.

Regarding AVHP, the enrichment ratio is at most 0.25. With AVFQ the figure was at most 0.25.

As to AVPS, the enrichment ratio was at most 0.25. For the variant AVMW, the enrichment ratio is at most 0.25.

For the variant AVTC, the enrichment ratio was 6.81.

Regarding AVSQ, the enrichment ratio was determined as 14.8. The result for AVSC reads 12.2; that for AVWI, at most 0.25. The result for AVMV reads 2.94.

Regarding AVMI, the enrichment ratio turned out to be 15.6. With AVSK the figure was 16.9. As for MDVN, the enrichment ratio is at most 0.25. Consider FYFS, for which the enrichment ratio is at most 0.25. KVID: the enrichment ratio is at most 0.25.

Turning to GEKS, the enrichment ratio is at most 0.25. The result for MTIG reads at most 0.25; that for NDGW, at most 0.25. On to SKVW, for which the enrichment ratio was at most 0.25. Consider AVAW, for which the enrichment ratio was 22.5. With NVAW the figure was at most 0.25; with AVFW, at most 0.25; with AVWN, at most 0.25. The result for AVPI reads 2.35; that for AVNL, at most 0.25; that for AKAW, at most 0.25. The result for AVTK reads 17.9; that for AVPA, at most 0.25; that for AVMN, 18.8. On to AVRW, for which the enrichment ratio is at most 0.25. For the variant AVTW, the enrichment ratio turned out to be 43.5. With LTGM, the enrichment ratio is at most 0.25. The result for MQNP reads at most 0.25; that for KLMC, at most 0.25; that for LHAE, at most 0.25.

As to DSVM, the enrichment ratio is at most 0.25. The result for KHEF reads at most 0.25; that for FSFL, 1.26; that for WYFI, at most 0.25. Consider EMFN, for which the enrichment ratio was at most 0.25. With SEHM, the enrichment ratio is 23.7. Take TEHM: the enrichment ratio amounted to 58.9. Turning to KYHM, the enrichment ratio was at most 0.25. With TGHM the figure was 4.7; with YYHM, at most 0.25. With QEHM the figure was 10.7; with EAYE, at most 0.25. The result for GGYY reads at most 0.25; that for AAAM, 10.1; that for AIAM, 6.08. Take ANAM: the enrichment ratio is 32.2. The result for ADAM reads 3.24; that for ALAM, 12.2; that for TLAM, 3.04. The result for ALWM reads at most 0.25; that for ANIM, 4.25. Regarding AKAM, the enrichment ratio is 13.1.
